Data taken from PubChem BioAssay (NCATS).
“And” between values parts separate entries of the source, which are not always exact repeats. Equal values may be shown once. Inconclusive results are not listed. More than one record can exist for a structure, and the calls need not agree. The source made the active and inactive calls. Unless noted, calls follow the shape of the dose curve; as a rule, active = well fitted curve in the direction sought with a large enough effect; inconclusive = small, poorly fitted or top-dose-only effect, or another doubt; inactive = no such curve, though single readings can be large; an effect the other way counts as inactive or inconclusive.

Legend:
[1] = Cell Viability - Hek293 (AID 427;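 active = compounds whose dose-response curve shows a full or clear partial loss of cell viability, called from curve shape rather than a numeric limit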;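 also: potency is read from the fitted curve at half-maximal effect; cells exposed to compound for 40 hours at 37 °C before reading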); conditions: qHTS
How it was run: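 Luminescent ATP read-out (CellTiter-Glo, 20 min RT) after 40 hr compound exposure at 37 °C in complete medium. Signal normalized to DMSO (basal) and 100 uM tamoxifen (100% inhibition); concentration-response fitted with the standard Hill equation to give AC50.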

[2] = Cell Viability - HepG2 (AID 433; calls by dose curve;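 also: potency is read from the fitted curve at half-maximal effect; potency for ATP loss meaning cytotoxicity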); conditions: qHTS
How it was run: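 In this qHTS format, a 40 h, 37 °C compound incubation of HepG2 cells in complete medium precedes a 20 min CellTiter-Glo step at room temperature. Tamoxifen and doxorubicin serve as positive controls; Hill-equation fits yield AC50.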

[3] = Cell Viability - NIH 3T3 (AID 541); conditions: NIH 3T3 cell viability, qHTS; activity change, negative = cytotoxicity: at 92.2 µM (top of the series); also: nearly all actives have a fitted effect of over 25% in size; also: potency is read from the fitted curve at half-maximal effect;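 as to activity change, negative = cytotoxicity: plate controls were DMSO alone for no effect and tamoxifen positive control for full effect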
How it was run: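 NIH 3T3 mouse embryo fibroblasts (1000 cells/well) were plated in complete medium and treated with compound for 40 hr at 37 °C. Viability was read as intracellular ATP by CellTiter-Glo luminescence; AC50 values came from Hill-equation fits of concentration-response data.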

[4] = Cell Viability - HUV-EC-C (AID 542); conditions: HUV-EC-C endothelial cell viability, qHTS; series mostly up to 92.2 µM; also: nearly all actives have a fitted effect of over 35% in size; also: potency is read from the fitted curve at half-maximal effect; as to activity change, negative = cytotoxicity: % is scaled to controls: 0 for no effect and ±100 for the full control effect
How it was run: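 HUV-EC-C normal human vascular endothelial cells, 1000 cells/well, pre-incubated 5 hr at 37 °C, then exposed to compounds for 40 hr at 37 °C in complete medium. Viability measured as intracellular ATP by CellTiter-Glo luminescence; AC50 from Hill fits.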

[5] = Cell Viability - Mesenchymal (AID 546); conditions: mesenchymal cells viability, qHTS; activity change, negative = cytotoxicity: at 91.7 µM (top of the series);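 also: cells exposed to compound for 40 hours before reading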; also: potency is read from the fitted curve at half-maximal effect
How it was run: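 Normal human renal glomerulus-derived kidney mesenchymal cells, 1000 per well in complete medium, were treated with compounds for 40 hr at 37 °C. Viability was read as intracellular ATP by CellTiter-Glo luminescence; AC50 values came from Hill-equation fits of qHTS concentration-response data.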

[6] = Cellular Toxicity (caspase-3) HUV-EC-C (AID 656); conditions: HUV-EC-C cells, caspase-3 activation (apoptosis); series mostly up to 92.2 µM
How it was run: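 Concentration-dependent caspase 3/7 induction was assessed in HUV-EC-C cells exposed for 16 hours. Data scaled between DMSO and tamoxifen (100 uM) controls.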

[7] = Cellular Toxicity (caspase-3) Mesangial (AID 660); conditions: mesangial cells, normalized: DMSO 0%, 100 µM tamoxifen 100%; at 91.7 µM (top of the series);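 also: cells exposed to compound for 16 h before the caspase read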
How it was run: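 Human renal glomerular mesangial cells (1000/well) were treated with compounds for 16 h at 37 °C in complete medium, then caspase 3/7 activity was read by Caspase-Glo luminescence. Data were normalized to DMSO and 100 uM tamoxifen; AC50 from Hill fits.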

[8] = Cellular Toxicity (caspase-3) H-4-II-E (AID 663); conditions: H-4-II-E rat hepatoma; Potency: caspase-3 activation; caspase-3 activation: at 92.2 µM (top of the series), scaled: DMSO 0%, 100 µM tamoxifen 100%;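 also: cells exposed to compound for 16 hr before readout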
How it was run: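 Luminescence from caspase-cleaved aminoluciferin substrate, read 20 min after reagent addition, reports caspase 3/7 activation in rat H-4-II-E cells after 16 hr compound exposure. Normalized to DMSO (basal) and 100 uM tamoxifen (100%); AC50 from Hill fits.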

[9] = Cellular Toxicity (caspase-3) Hek293 (AID 664); conditions: HEK293 caspase-3 activation, DMSO = 0%, 100 µM tamoxifen = 100%; at 92.2 µM (top of the series);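 also: cells exposed to compound for 16 h at 37 °C before readout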
How it was run: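 HEK293 cells were exposed to compounds in complete medium for 16 hr at 37 °C, then caspase-3/7 activity was read by Caspase-Glo 3/7 luminescence after 20 min at room temperature. Data normalized to DMSO and 100 uM tamoxifen; AC50 from Hill fits.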

[10] = Cellular Toxicity (caspase-3) NIH 3T3 (AID 666); conditions: NIH 3T3 caspase-3 activation, apoptosis/toxicity; series mostly up to 92.2 µM;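 also: 0% = DMSO basal and 100% = 100 µM tamoxifen stimulation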
How it was run: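 Mouse NIH 3T3 fibroblasts (1000 cells/well) were treated with compound for 16 hr at 37°C in complete medium; caspase-3/7 activity was read by Caspase-Glo luminescence. Normalized to DMSO and 100 uM tamoxifen; AC50 from Hill fits.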

[11] = Cell Viability - LYMP1-002 - Assay at 16 hr (AID 948); conditions: LYMP1-002 lymphoblastoid cell viability; series mostly up to 92.2 µM; also: potency is read from the fitted curve at half-maximal effect;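 as to activity change, negative = cytotoxicity: 0% = DMSO alone and full effect = 92 µM tetraoctylammonium bromide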
How it was run: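 In this qHTS, lymphoblastoid LYMP1-002 cells (human) receive compounds for 16 hr at 37 C. Viability is taken from CellTiter-Glo ATP luminescence, and AC50 derives from standard Hill fits.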

[12] = Cell Viability - LYMP1-003 - Assay at 24 hr (AID 963); conditions: LYMP1-003 lymphoblastoid cell viability; series mostly up to 92.2 µM; also: potency is read from the fitted curve at half-maximal effect
How it was run: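 Human lymphoblastoid LYMP1-003 cells (2500/well) were rested 5 hr at 37 C, then exposed to compounds in complete medium for 24 hr at 37 C. Cellular ATP was quantified by CellTiter-Glo luminescence, and AC50 values came from Hill fits of concentration-response data.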

[13] = Cell Viability - LYMP2-003 (AID 965); conditions: LYMP2-003 lymphoblastoid cell viability; series mostly up to 92.2 µM;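 also: cells exposed to compounds for 24 h before reading; nearly all actives have a fitted effect of over 50% in size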; also: potency is read from the fitted curve at half-maximal effect;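 as to activity change, negative = cytotoxicity: 0% = DMSO only and full effect = 92 µM tetraoctylammonium bromide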
How it was run: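 qHTS, human lymphoblastoid line, 2500 cells/well, complete medium. 24 h drug, 37 C. ATP-based luminescent readout; Hill-fit AC50.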

[14] = Cell Viability - LYMP2-025 (AID 976); conditions: LYMP2-025 lymphoblastoid cell viability; series mostly up to 92.2 µM; also: potency is read from the fitted curve at half-maximal effect;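 as to activity change, negative = cytotoxicity: plate controls were DMSO only for no effect and tetraoctylammonium bromide control for full effect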
How it was run: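 Human lymphoblastoid LYMP2-025 cells (2500/well) were pre-incubated 5 hr at 37 C, then treated with compounds for 24 hr at 37 C in complete medium. Viability was read as intracellular ATP by CellTiter-Glo luminescence; AC50 from Hill fits.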

[15] = Cell Viability - LYMP2-007 (AID 979); conditions: LYMP2-007 lymphoblastoid cell viability; series mostly up to 92.2 µM;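 also: cells exposed to compound for 24 h before reading; nearly all actives have a fitted effect of over 60% in size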; also: potency is read from the fitted curve at half-maximal effect;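 as to activity change, negative = cytotoxicity: 0% = DMSO only and the negative end = 92 µM tetraoctylammonium bromide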
How it was run: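 Human lymphoblastoid cells (2500/well) were plated in complete medium, incubated 5 hr at 37 C, then exposed to compounds for 24 hr at 37 C. Intracellular ATP was read by CellTiter-Glo luminescence after 30 min at room temperature; AC50 from Hill fits.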

[16] = Cell Viability - LYMP1-002 - Assay at 24 hr (AID 993); conditions: LYMP1-002 lymphoblastoid cells viability; series mostly up to 92.2 µM; also: potency is read from the fitted curve at half-maximal effect; as to activity change, negative = cytotoxicity: % is scaled to controls: 0 for no effect and ±100 for the full control effect
How it was run: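 Human lymphoblastoid LYMP1-002 cells, 2500/well in complete medium, were treated with compounds for 24 h at 37 C; intracellular ATP was read by CellTiter-Glo luminescence. AC50 values came from Hill-equation fits of qHTS concentration-response data.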

[17] = target: Voltage-gated inwardly rectifying potassium channel KCNH2 (Homo sapiens) (UniProt Q12809); experiment: qHTS Assay for Small Molecule Inhibitors of the Human hERG Channel Activity (AID 588834); conditions: U2OS BacMam hERG, FluxOR thallium flux fluorescence; series mostly up to 92.2 µM;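 also: lower thallium flux fluorescence means stronger hERG block; nearly all actives have a fitted effect of over 50% in size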; also: potency is read from the fitted curve at half-maximal effect
How it was run: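 Blockade is seen as reduced FluxOR thallium-flux fluorescence in U2OS cells expressing hERG from a BacMam construct, in Opti-MEM with 2% FCS. Concentration-response data fitted to the Hill equation for AC50.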

[18] = qHTS assay for small molecule disruptors of the mitochondrial membrane potential - 1 hr assay (AID 651754; calls by dose curve; also: nearly all actives have a fitted effect of over 35% in size; also: potency is read from the fitted curve at half-maximal effect); conditions: series mostly up to 92.2 µM
How it was run: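 HepG2 cells, attached overnight at 37C, were exposed to compound or DMSO vehicle for 1 hr at 37C, 5% CO2, then stained with Mito-MPS dye for 30 min. Red aggregate versus green monomer fluorescence reports membrane potential.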

[19] = qHTS assay for small molecule disruptors of the mitochondrial membrane potential - 5 hr assay (AID 651755; calls by dose curve; also: nearly all actives have a fitted effect of over 40% in size; also: potency is read from the fitted curve at half-maximal effect); conditions: JC-1-type ratio dye; series mostly up to 92.2 µM
How it was run: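 HepG2 cells, attached overnight at 37C, were exposed to compound or DMSO for 5 hr at 37C, 5% CO2. Mito-MPS dye was then added for 30 min, and fluorescence read at 490/535 nm (monomers) and 540/590 nm (aggregates).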

[20] = qHTS assay for cell viability of the p53RE-bla HCT-116 cell line (AID 743292); conditions: p53RE-bla HCT-116 viability, ATP luminescence, 16 h; series mostly up to 95 µM; also: nearly all actives have a fitted effect of over 55% in size; also: potency is read from the fitted curve at half-maximal effect; as to activity change, negative = cytotoxicity: % is scaled to controls: 0 for no effect and ±100 for the full control effect
How it was run: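 ATP-based luminescence, 16 h compound exposure at 37 C, p53RE-bla HCT-116 cells at 4,000/well.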

Voltage-gated inwardly rectifying potassium channel KCNH2 (Homo sapiens), sequence (Q12809 whole entry, looked up): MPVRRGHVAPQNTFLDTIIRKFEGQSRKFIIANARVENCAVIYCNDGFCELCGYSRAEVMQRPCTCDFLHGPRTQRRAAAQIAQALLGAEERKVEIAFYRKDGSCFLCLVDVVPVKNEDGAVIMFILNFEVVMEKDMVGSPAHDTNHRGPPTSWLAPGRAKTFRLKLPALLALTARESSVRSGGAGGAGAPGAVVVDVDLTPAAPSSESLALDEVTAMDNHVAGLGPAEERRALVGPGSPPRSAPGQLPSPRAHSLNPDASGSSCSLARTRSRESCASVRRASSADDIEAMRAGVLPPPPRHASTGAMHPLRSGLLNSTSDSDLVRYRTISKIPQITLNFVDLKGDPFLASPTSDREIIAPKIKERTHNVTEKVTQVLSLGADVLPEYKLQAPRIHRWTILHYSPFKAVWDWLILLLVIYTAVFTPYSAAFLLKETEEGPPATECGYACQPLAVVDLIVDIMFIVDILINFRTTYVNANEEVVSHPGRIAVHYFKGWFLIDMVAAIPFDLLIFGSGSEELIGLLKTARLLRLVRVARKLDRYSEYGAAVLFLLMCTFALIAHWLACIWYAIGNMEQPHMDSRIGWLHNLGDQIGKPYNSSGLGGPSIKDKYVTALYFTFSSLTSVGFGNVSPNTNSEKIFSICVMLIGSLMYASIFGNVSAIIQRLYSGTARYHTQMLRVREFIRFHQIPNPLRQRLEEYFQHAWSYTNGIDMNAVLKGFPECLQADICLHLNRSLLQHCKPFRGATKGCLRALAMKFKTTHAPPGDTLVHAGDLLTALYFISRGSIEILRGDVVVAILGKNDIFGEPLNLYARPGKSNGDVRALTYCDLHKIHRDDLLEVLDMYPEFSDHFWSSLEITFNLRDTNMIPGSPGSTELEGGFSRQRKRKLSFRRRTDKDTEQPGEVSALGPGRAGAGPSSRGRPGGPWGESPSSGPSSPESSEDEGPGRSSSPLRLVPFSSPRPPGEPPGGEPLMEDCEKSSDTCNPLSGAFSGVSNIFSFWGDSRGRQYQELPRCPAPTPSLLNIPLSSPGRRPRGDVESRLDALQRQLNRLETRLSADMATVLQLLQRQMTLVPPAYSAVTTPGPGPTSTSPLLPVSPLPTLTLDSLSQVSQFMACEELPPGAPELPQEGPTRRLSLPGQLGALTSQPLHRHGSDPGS

Nc1ccc2cc3ccccc3cc2c1
active: Potency [17] 5.01 µM | Potency [18] 3.76 µM | Potency [19] 3.76 µM
inactive: Potency [1] > 92 µM | Potency [2] > 92 µM | Potency [3] | Potency [4] | Potency [5] | Potency [6] | caspase-3 activation [7] -0.235% | caspase-3 activation [8] -0.822% | caspase-3 activation [9] -0.457% | Potency [10] | Potency [11] | Potency [12] | Potency [13] | Potency [14] | Potency [15] | Potency [16] | Potency [20]

c1cc(OCC2CO2)cc(OCC2CO2)c1 (stereo not drawn)
inactive: caspase-3 activation [9] 8.84% | Potency [12] | Potency [16] | Potency [17] | Potency [19] | Potency [20]
active: Potency [1] 32.9 µM | activity change, negative = cytotoxicity [3] -149%

ClC1=C(Cl)C(Cl)(Cl)C(Cl)=C1Cl
25.1 µM (active) and inactive: Potency [20]
inactive: Potency [1] > 92 µM | Potency [4] | Potency [5] | Potency [6] | caspase-3 activation [7] 0.653% | caspase-3 activation [8] 4.97% | Potency [10] | Potency [11] | Potency [12] | Potency [13] | Potency [16] | Potency [18] | Potency [19]
active: Potency [2] 22.6 µM | activity change, negative = cytotoxicity [3] -125% | caspase-3 activation [9] 131%

Oc1ccc2cc(SSc3ccc4cc(O)ccc4c3)ccc2c1
inactive: Potency [2] > 92 µM | Potency [6] | caspase-3 activation [7] -1.21% | caspase-3 activation [8] 4.17% | caspase-3 activation [9] 15.1% | Potency [10] | Potency [14] | Potency [20]
active: Potency [1] 46.2 µM | Potency [11] 50.1 µM | Potency [12] 50.1 µM | Potency [15] 39.8 µM | Potency [16] 50.1 µM | Potency [17] 44.7 µM | Potency [18] 66.8 µM | Potency [19] 42.2 µM

CCC(C)Nc1ccc(NC(C)CC)cc1 (stereo not drawn)
inactive: Potency [6] | caspase-3 activation [7] -4.04% | caspase-3 activation [8] -5.35% | caspase-3 activation [9] -12.1%
active: Potency [1] 19.3 µM | Potency [2] 13.5 µM | Potency [3] 5.01 µM | Potency [4] 10 µM | Potency [5] 12.6 µM | Potency [11] 15.8 µM | Potency [12] 12.6 µM | Potency [13] 10 µM | Potency [14] 7.94 µM | Potency [15] 5.01 µM | Potency [16] 15.8 µM | Potency [17] 14.1 µM | Potency [19] 59.6 µM | Potency [20] 35.5 µM and 28.2 µM

Cc1cc(Nc2ccc(O)cc2)ccc1N
inactive: Potency [6] | caspase-3 activation [7] 23.2% | caspase-3 activation [8] 20.7% | caspase-3 activation [9] -8.9% | Potency [11] | Potency [12] | Potency [16] | Potency [17] | Potency [20]
active: Potency [1] 52.8 µM | activity change, negative = cytotoxicity [3] -158% | Potency [13] 50.1 µM | Potency [14] 50.1 µM | Potency [15] 31.6 µM
